These entries were drawn from the full list.
CYP2C19 inh – blocks human cytochrome P450 2C19; CYP2C19 Supersomes, luciferin-H EGE luminescence, 30 min; AID 778; inhibition, % at 5 µM; 96,000 compounds, 21% hits; P33261;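 active = CYP2C19 inhibition above a set limit at 5 µM in the primary screen, cut at about 50% in these data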;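 also: plate controls were negative control wells for no effect and 2.5 mM tranylcypromine positive control for full effect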
Target sequence (P33261 whole entry, looked up): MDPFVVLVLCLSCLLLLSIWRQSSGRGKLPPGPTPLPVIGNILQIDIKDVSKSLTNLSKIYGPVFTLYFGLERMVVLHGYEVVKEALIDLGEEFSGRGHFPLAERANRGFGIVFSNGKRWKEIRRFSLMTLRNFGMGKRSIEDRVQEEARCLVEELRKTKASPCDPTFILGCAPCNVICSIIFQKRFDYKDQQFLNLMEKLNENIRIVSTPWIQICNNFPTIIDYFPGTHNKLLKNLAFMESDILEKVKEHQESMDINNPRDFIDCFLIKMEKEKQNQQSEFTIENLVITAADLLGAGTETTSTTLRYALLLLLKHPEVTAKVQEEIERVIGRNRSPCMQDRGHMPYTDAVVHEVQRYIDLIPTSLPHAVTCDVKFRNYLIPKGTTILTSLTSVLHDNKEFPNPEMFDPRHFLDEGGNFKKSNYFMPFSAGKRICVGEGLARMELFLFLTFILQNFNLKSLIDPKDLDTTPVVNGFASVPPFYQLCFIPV
CYP2C9 inh – inhibitors of human CYP2C9. AID 777. CYP2C9 Supersomes, luciferin-H conversion, luminescence. 96,000 compounds, 20% hits. inhibition, % at 5 µM. P11712;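 active = blocking of liver enzyme CYP2C9 beyond about 50% at 5 µM, limit read from the data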
CYP2C19 activ – increases human CYP2C19 enzyme activity; 96,000 tested, under 10 active; AID 1025; P33261; activation factor at 5 µM; recombinant CYP2C19, luciferin-H EGE luminescence; active compounds read high; 0 = fully inhibited enzyme, 1 = untreated enzyme;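 active = activation factor of at least 2 at 5 µM in the primary screen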;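 also: 0 = wells with 2.5 mM tranylcypromine and 1 = vehicle-only wells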
PostGolgi yeast – growth inhibition of a yeast mutant, post-Golgi transport screen. post-Golgi transport phenotypic cell assay. inhibition, % at 10 µM. 98,000 compounds, 0.9% hits. AID 739;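 also: yeast cells grown in 1536-well plates; yeast grown about 18 h at 30C before absorbance read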
CYP2C9 activ – increases human cytochrome P450 2C9 activity; P11712; recombinant CYP2C9, luciferin-H conversion, luminescence; active compounds read high; factor 1 = untreated enzyme, 0 = blocked; activation factor at 5 µM; 96,000 compounds, 1.4% hits;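 active = activation factor of 2 or more for CYP2C9 at a 5 µM dose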;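 also: 0 = sulfaphenazole-blocked wells and 1 = vehicle-only wells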
PostGolgi ctrl – yeast control strain growth, post-Golgi counter-screen. efflux-deficient yeast background strain, growth absorbance A615, 16 h. inhibition, % at 10 µM. 98,000 compounds, 5% hits. AID 738
The depositor's hits bear a star. Rule as the data show it, unless noted: active = inhibition above about 30%; inactive = the rest.

For COc1cc(C(Nc2ccc3c(c2)OCO3)C(=O)NC2CCCCC2)cc(OC)c1OC (stereo unspecified) the results were CYP2C19 inh 74.0*, CYP2C9 inh 27.5, CYP2C19 activ 0.3, PostGolgi yeast 0.0, CYP2C9 activ 0.7 and PostGolgi ctrl 3.7.
For O=C(Nc1ncnc2sc3c(c12)CCC3)c1ccco1 the results were CYP2C19 inh 43.5, CYP2C9 inh -139.0, CYP2C19 activ 0.6, PostGolgi yeast -2.9, CYP2C9 activ 2.4* and PostGolgi ctrl -1.7.
For Nc1nc2sc3c(c2c(=O)s1)CCCC3 the results were CYP2C19 inh 43.5, CYP2C9 inh 80.0*, CYP2C19 activ 0.6, PostGolgi yeast -1.2, CYP2C9 activ 0.2 and PostGolgi ctrl 38.8*.
Screening O=C(CCCn1c(=O)[nH]c2cc(Cl)ccc2c1=O)NC1CCCCCCC1 returned CYP2C19 inh -2.3, CYP2C9 inh 1.0, CYP2C19 activ 1, PostGolgi yeast -2.2, CYP2C9 activ 1 and PostGolgi ctrl 3.2.
`Cc1cc2c(c(C)nn2-c2ccccc2)c(=O)o1` gave CYP2C19 inh 56.1*, CYP2C9 inh 38.9, CYP2C19 activ 0.4, PostGolgi yeast -1.5, CYP2C9 activ 0.6 and PostGolgi ctrl 2.0.
CCOc1ccc(C(=O)COc2ccc(NC(C)=O)cc2)cc1 was read as CYP2C19 inh 49.0, CYP2C9 inh 45.7, CYP2C19 activ 0.5, PostGolgi yeast -3.6, CYP2C9 activ 0.5 and PostGolgi ctrl -5.0.
For COc1ccc(C(=O)OCCN=C2NS(=O)(=O)c3ccccc32)cc1OC the results were CYP2C19 inh 18.7, CYP2C9 inh 48.6, CYP2C19 activ 0.8, PostGolgi yeast 1.4, CYP2C9 activ 0.5 and PostGolgi ctrl 5.1.
Cn1c(SCC(=O)c2ccc3c(c2)OCO3)nnc1C1COc2ccccc2O1 (stereo unspecified) was read as CYP2C19 inh -7.5, CYP2C9 inh 44.4, CYP2C19 activ 1.1, PostGolgi yeast -5.1, CYP2C9 activ 0.6 and PostGolgi ctrl -4.2.
Screening CCOC(=O)C1=C(CSc2nc3ccccc3s2)NC(=O)NC1c1ccc(OC)cc1 (stereo unspecified) returned CYP2C19 inh 59.8*, CYP2C9 inh 46.2, CYP2C19 activ 0.4, PostGolgi yeast -0.3, CYP2C9 activ 0.5 and PostGolgi ctrl 42.1*.
`Cc1ccc(C(=O)Nc2ccc3c(c2)OCCO3)o1` gave CYP2C19 inh 46.4, CYP2C9 inh 24.7, CYP2C19 activ 0.5, PostGolgi yeast -10.5, CYP2C9 activ 0.8 and PostGolgi ctrl 1.1.
Screening COc1cccc2cc(-c3csc(CCn4nc(C)cc4C)n3)c(=O)oc12 returned CYP2C19 inh 81.7*, CYP2C9 inh 65.6*, CYP2C19 activ 0.2, PostGolgi yeast 5.7, CYP2C9 activ 0.3 and PostGolgi ctrl 21.7.
Screening CC(=O)N1c2ccc3ccccc3c2C(C)CC12CCCCC2 (stereo unspecified) returned CYP2C19 inh 98.4*, CYP2C9 inh 94.3*, CYP2C19 activ 0, PostGolgi yeast -2.4, CYP2C9 activ 0.1 and PostGolgi ctrl 17.2.
`Cc1cc(C)c2oc(-c3cccc(NC(=O)c4ccc(F)cc4)c3)nc2c1` gave CYP2C19 inh -11.9, CYP2C9 inh -10.3, CYP2C19 activ 1.1, PostGolgi yeast 0.2, CYP2C9 activ 1.1 and PostGolgi ctrl -0.1.
`Cc1nn(-c2nnc(C)c(=O)[nH]2)c(C)c1SCC(=O)Nc1ccc(C(C)C)cc1` gave CYP2C19 inh -8.0, CYP2C9 inh 25.3, CYP2C19 activ 1.1, PostGolgi yeast 9.6, CYP2C9 activ 0.7 and PostGolgi ctrl -6.1.
Screening COc1ccc(NC(=O)CN2CCC(C(N)=O)CC2)cc1 returned CYP2C19 inh -13.1, CYP2C9 inh -24.7, CYP2C19 activ 1.1, PostGolgi yeast 15.8, CYP2C9 activ 1.2 and PostGolgi ctrl -6.1.
Screening Cc1nc(N)sc1-c1nnc(SCC(=O)Nc2ccccc2C(F)(F)F)n1C returned CYP2C19 inh -18.2, CYP2C9 inh 6.1, CYP2C19 activ 1.2, PostGolgi yeast 5.7, CYP2C9 activ 0.9 and PostGolgi ctrl -6.0.
Screening Cc1ccc2c(c1)c(-c1ccccc1)nc1nncn12 returned CYP2C19 inh 15.5, CYP2C9 inh 3.2, CYP2C19 activ 0.8, PostGolgi yeast -4.8, CYP2C9 activ 1 and PostGolgi ctrl 7.4.
